Source: PubChem BioAssay (Broad Institute)
Sampled rows, rich in hits. Any-hit rate of the full collection: about 1.4%.
ERAP1 HTS inh = blocks human ERAP1 aminopeptidase activity; Q9NZ08; recombinant ERAP1, Leu-AMC fluorescence, 60 min; inhibition, % at 10.7 µM; 340,000 compounds, 0.15% hits; AID 652197;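 active = mean replicate inhibition of at least 30%, or all replicates individually reaching that 30% level; inactive = mean below 30% and not every replicate reaching it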;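 also: 0% = neutral control wells and 100% = L-leucinethiol positive control wells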
INS-1E GSIS act = primary screen for activators of insulin secretion dependent on glucose, INS-1E cells, GLuc reporter luminescence; INS-1E GLuc reporter insulin secretion, 2-3 h; activation, % at 16.6 µM; 370,000 compounds, 0.61% hits;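 active = lowest replicate activation of at least 40%, so every replicate reaches that level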;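 also: 0% = median of neutral control wells and 100% = median of IBMX positive control wells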
PGC1a acetyl inh = lowers PGC1a acetylation signal in U2OS cells | AlphaScreen anti-acetyl-lysine; with virally co-expressed GCN5 acetyltransferase | inhibition, % at 15.6 µM | 350,000 compounds, 0.17% hits;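 active = every replicate shows inhibition of at least 40%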;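 also: 0% = neutral control wells and 100% = positive control wells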
RAD52 inh = inhibitors of human RAD52 DNA annealing; AID 651710; inhibition, % at 18.7 µM; 360,000 compounds, 0.46% hits; recombinant RAD52 DNA annealing, FRET fluorescence; P43351;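 active = every replicate showing at least 50% inhibition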
Target sequence (P43351 whole entry, looked up): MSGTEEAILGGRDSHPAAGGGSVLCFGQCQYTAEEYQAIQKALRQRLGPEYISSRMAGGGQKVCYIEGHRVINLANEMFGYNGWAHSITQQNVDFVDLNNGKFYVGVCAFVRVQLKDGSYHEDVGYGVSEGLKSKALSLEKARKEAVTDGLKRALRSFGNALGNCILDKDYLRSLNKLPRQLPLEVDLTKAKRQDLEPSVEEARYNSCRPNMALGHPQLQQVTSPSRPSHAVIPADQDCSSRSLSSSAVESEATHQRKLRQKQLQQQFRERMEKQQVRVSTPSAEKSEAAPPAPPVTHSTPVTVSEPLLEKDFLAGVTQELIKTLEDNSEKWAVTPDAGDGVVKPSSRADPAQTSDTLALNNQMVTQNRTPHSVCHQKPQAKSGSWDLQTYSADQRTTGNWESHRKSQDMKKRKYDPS
RAD54 inh = blocks human RAD54 Holliday junction branch migration. FAM/BHQ fluorescence. inhibition, % at 10.4 µM. 360,000 compounds, 0.14% hits;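 active = mean normalized replicate activity at least 40 and at least half of replicates scoring 40 or more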;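 also: 0% = median of neutral control wells and 100% = median of positive control wells; inhibitors cause a drop in the FAM fluorescence signal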
MLL AF4-AF9 inh = blocks AF4 peptide binding to human AF9. 350,000 compounds, 0.47% hits. AlphaScreen, biotin-AF4 peptide binding to FLAG-AF9. inhibition, % at 10 µM. P42568;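 active = every replicate reaching a set inhibition limit, whatever the replicate mean, cut at about 25% in these data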;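 also: 0% = plate neutral control median and 100% = total signal loss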
Starred values were filed as active, the others as inactive; ? = inconclusive; nt = no result given.

SMILES	ERAP1 HTS inh	INS-1E GSIS act	PGC1a acetyl inh	RAD52 inh	RAD54 inh	MLL AF4-AF9 inh
O=C(Cc1ccccn1)N1CC(=O)N2[C@H](C1)[C@H](c1ccc(C#CC3CCCC3)cc1)[C@@H]2CO	3	1	nt	-18	nt	3
O=C1CSC(c2ccccn2)N1c1ccccc1 (stereo not drawn)	1	16	-1	-6	-4	-3
Fc1cccc(Cl)c1-c1nnc2ccc3ccccc3n12	9	6	nt	-3	nt	0
COc1ccc(C(=O)CSc2nnc(-c3cccs3)n2-c2ccccc2)cc1	nt	46*	6	nt	4	nt
CC(C)(C)[S@@](=O)N1Cc2cc(C(=O)N3CCOCC3)nc(-c3cccc(C4=CCCC4)c3)c2[C@H]1CCO	nt	-2	nt	nt	nt	nt
COc1ccc2c3c(n(C)c2c1)[C@H](CO)NCC31CN(CC2CCOCC2)C1	3	14	0	76*	nt	35*
C[C@H](CO)N1C[C@H](C)[C@H](CN(C)C(=O)Nc2ccc(F)cc2)Oc2ncccc2C1=O	2	17	-1	-5	3	-9
C[C@@H]1CN(C)C(=O)Cc2cc(NS(C)(=O)=O)ccc2O[C@H]1CN(C)S(C)(=O)=O	nt	8	nt	nt	nt	nt
O=c1c2ccccc2sn1-c1cc(S(=O)(=O)N2CCOCC2)ccc1N1CCOCC1	nt	208*	-1	nt	2	nt
COc1cc2[nH]c(-c3ccc(C)cc3)cc(=O)c2cc1OC	0	57*	-2	-9	0	4
COc1ccc2c3c([nH]c2c1)[C@@H](CO)N(Cc1ccccc1OC)CC31CN(C)C1	51*	5	-2	24	nt	14
C[C@@H]1CN(C)C(=O)Cc2cc(N(C)C)ccc2O[C@H]1CN(C)C	nt	-1	nt	nt	nt	nt
CCOc1ccc(Nc2cc3n(c(=O)n2)CCc2cc(OC)c(OC)cc2-3)cc1	1	32	0	-1	15	4
CCOc1ccc(-c2nnc(SCC(=O)N3CCNC3=O)o2)cc1	0	9	3	-5	0	28*
Cc1c(C(=O)C(=O)NCCC2=CCCCC2)c2ccccc2n1C	1	nt	nt	-9	nt	0
COc1ccc(C2=NN(C(C#N)c3ccc(OC)cc3)C(c3ccccc3)C2)cc1 (stereo not drawn)	-2	-13	8	-217	-2	29*
COc1ccccc1C(=O)NNC(=O)C12CC3CC(CC(C3)C1)C2	0	8	19	-5	3	0
COCCCNC(=S)Nc1ccc(OC(F)F)cc1C	nt	-5	nt	1	5	-2
COc1ccc2c3c([nH]c2c1)[C@@H](CO)N(C(=O)Nc1c(C)noc1C)CC31CN(CC2CC2)C1	nt	5	nt	nt	nt	nt
C[C@@H]1CN([C@@H](C)CO)C(=O)Cc2cc(NC(=O)Nc3cccc4ccccc34)ccc2O[C@H]1CN(C)Cc1ccc2c(c1)OCO2	-4	-15	-5	54*	25	5
Cc1cccc(-c2ccc3[nH]c4c(c3c2)CCN2C[C@@H]([C@H](C)O)[C@@H](N(C)C(=O)NC3CCCCC3)C[C@@H]42)c1	4	-3	?	6	4	16
CCOC(=O)N1CCN(S(=O)(=O)N2CCCC(C(=O)NCc3cc(OC)ccc3OC)C2)CC1 (stereo not drawn)	0	99*	-1	0	0	1
CCOC1=C2[C@H](c3cccc(Cl)c3)N(S(=O)(=O)c3ccc(C)cc3)C[C@H]2n2c(=O)n(-c3ccccc3)c(=O)n2C1	nt	-17	-26	-28	-2	9
CC1CCCN(C2=C(NS(=O)(=O)c3ccc(Br)cc3)C(=O)c3ccccc3C2=O)C1 (stereo not drawn)	1	15	0	-15	-8	-8
CCCC(=O)Nc1ccc2c(c1)C(=O)N(C)C[C@@H](OC)[C@@H](C)CN(C(=O)CC)[C@@H](C)CO2	nt	7	-14	nt	nt	nt
SMILES	ERAP1 HTS inh	INS-1E GSIS act	PGC1a acetyl inh	RAD52 inh	RAD54 inh	MLL AF4-AF9 inh
COc1ccc(CN(C)C[C@@H]2Oc3ccc(NC(=O)Nc4ccc(F)cc4)cc3C(=O)N([C@H](C)CO)C[C@H]2C)cc1	2	-15	0	16	72*	7
CCCCCCCCCCOC(=O)Cn1c(COc2ccccc2OC)[n+](C)c2ccccc21	nt	179*	nt	75*	42	19
CC(C)(C)OC(=O)N1CCCN(C(=O)c2ccc(Cl)cc2)CC1	4	192*	-7	-10	-6	-1
CCc1cnc(N2[C@H](CO)[C@@H](c3ccc(C#CCC4CCCC4)cc3)[C@@H]2C#N)s1	nt	-9	-10	-12	nt	nt
C=CCn1cnc2scc(-c3ccc(OC)cc3)c2c1=O	0	61*	nt	-39	1	2
CCOc1ccc(NC(=O)COC(=O)Cn2cnnn2)cc1OCC	-1	44*	8	-5	7	3
C[C@@H]1CN([C@H](C)CO)S(=O)(=O)c2ccc(C#Cc3ccc(F)cc3)cc2O[C@H]1CN(C)C(=O)CN(C)C	0	60	-21	61*	14	19
O=[N+]([O-])c1ccc(S(=O)(=O)c2ccccc2)nc1	-4	77*	nt	-14	-3	1
C=C[C@@]1(C)CC(=O)[C@]2(O)[C@@]3(C)[C@@H](O)CCC(C)(C)[C@@H]3[C@H](OC(C)=O)[C@H](O)[C@@]2(C)O1	2	85*	7	-10	-1	-3
COCCCNC(=S)Nc1cc(C)c(C)cc1C	-2	nt	75*	0	nt	-1
O=C(C[n+]1ccc(C(=O)N/N=C/c2ccc(OCc3ccccc3)cc2)cc1)c1ccccc1	-2	29	3	3	8	-22
COCC(=O)Nc1ccc2c(c1)C(=O)N(C)C[C@H](OC)[C@@H](C)CN(C(=O)c1ccccc1)[C@@H](C)CO2	nt	-8	6	-14	-8	1
C#CCOCCOCCOCCNc1nc(N2CCN(C(=O)[C@H]([C@@H](C)CC)n3cc([C@@H](N)CC(C)C)nn3)CC2)nc(N2CCN(C(=O)[C@H](Cc3ccc(O)cc3)n3cc([C@@H](N)CC(C)C)nn3)CC2)n1	-4	4	nt	43	nt	28*
CS(=O)(=O)c1ccc2nc(N)sc2c1	nt	nt	-11	nt	-5	nt
C[C@@H]1CN([C@@H](C)CO)S(=O)(=O)c2ccc(-c3ccccc3)cc2O[C@@H]1CN(C)C(=O)C1CC1	nt	-12	-5	nt	nt	nt
COc1ccc2c3c(n(C)c2c1)[C@@H](CO)N(C(=O)Nc1ccc(F)cc1)CC31CN(S(=O)(=O)c2cccs2)C1	nt	-8	-18	nt	nt	-1
CC1CCc2nc(N)c(C#N)c(-c3ccncc3)c2C1 (stereo not drawn)	nt	78*	8	nt	2	nt
COc1ccc2c3c(n(C)c2c1)[C@H](CO)N(C(=O)Cc1ccccn1)CC31CN(CC2CCCCC2)C1	-4	20	-10	13	nt	26*
Cc1cc(NS(=O)(=O)c2ccc(NC(=O)C(C)Oc3ccccc3Cl)cc2)no1 (stereo not drawn)	-5	59*	nt	-11	-4	7
Cc1ccc(S(=O)(=O)N[C@H]2CC[C@H](CCn3cc(-c4cccnc4)nn3)O[C@@H]2CO)cc1	1	2	4	-10	-2	-27
C[C@H]1CN([C@@H](C)CO)C(=O)c2cc(NC(=O)C3CCCCC3)ccc2O[C@H]1CN(C)C	0	7	17	4	5	-2
Fc1ccc(/C=N/c2c(-c3ccc(F)cc3)nc3n2CCS3)cc1	nt	62*	-2	nt	-8	nt
O=C(C[C@H]1CC[C@H]2[C@@H](COC[C@H](O)CN2S(=O)(=O)c2ccccc2)O1)NCc1ccc(-c2ccccc2)cc1	0	-2	-4	92*	3	21
COc1cccc(OC)c1C(=O)Nc1sc2c(c1C(N)=O)CCN(Cc1ccccc1)C2	-1	nt	-15	-141	-7	10
